According to PubChem BioAssay AID1209 (Sanford-Burnham Center for Chemical Genomics, 2008):
Out of some 190,000 compounds screened, about 810 (0.43%) were called active. Only a selection was taken, and actives are over-represented in it overall. Unmarked numbers belong to inactive results. No stated cut-off is given here; in the data, active means inhibition above about 50%; inactive means the rest.

Target: Mannose-6-phosphate isomerase (Homo sapiens) (UniProt P34949)
Experiment: inhibitors of human PMI, primary screen, biochemical, fluorescence intensity, coupled assay (AID 1209);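 further: plate controls were DMSO vehicle for no effect and wells lacking substrate for full effect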
Conditions: purified PMI enzyme, at 20 µM, hits give high values

Chain of Mannose-6-phosphate isomerase (Homo sapiens) (P34949 whole entry, looked up): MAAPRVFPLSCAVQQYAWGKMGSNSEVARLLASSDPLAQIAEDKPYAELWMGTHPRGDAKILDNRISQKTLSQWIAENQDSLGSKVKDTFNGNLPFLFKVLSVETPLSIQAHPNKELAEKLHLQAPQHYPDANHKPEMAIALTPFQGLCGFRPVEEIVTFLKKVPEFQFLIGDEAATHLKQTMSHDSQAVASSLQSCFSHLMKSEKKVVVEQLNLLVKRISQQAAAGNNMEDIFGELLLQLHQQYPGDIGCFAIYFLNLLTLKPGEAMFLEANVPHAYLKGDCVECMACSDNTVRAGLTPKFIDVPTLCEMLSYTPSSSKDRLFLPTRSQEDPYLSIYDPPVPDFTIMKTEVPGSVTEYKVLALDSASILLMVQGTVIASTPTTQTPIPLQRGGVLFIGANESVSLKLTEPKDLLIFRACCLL

| SMILES | inhibition |
| --- | --- |
| COC(=O)c1c(N2C(=O)CC(Sc3ccccc3C(=O)O)C2=O)sc(C)c1C (centres undefined) | -16.2% |
| CNC(=O)NCC12CC3CC(CC(C3)C1)C2 | 0% |
| COCCn1c(Cc2ccccc2)nnc1SCC(=O)Nc1cc(C)on1 | 3.8% |
| CCC1N=C(SC)NC(C)=C1C(=O)c1ccccc1 (centres undefined) | -36.6% |
| COc1ccccc1-c1nn2c(C3COc4ccccc4O3)nnc2s1 (centres undefined) | 57.6% (active) |
| CC(C)(C)C1CCc2c(C(=O)NNC(=O)CCCC(=O)O)csc2C1 (centres undefined) | -6.1% |
| O=C(CCNc1ccc(F)cc1)c1cccc([N+](=O)[O-])c1 | 47.5% |
| CC1=C(C)C(=O)C(CCCCC#CCCCC#CCO)=C(C)C1=O | -13.9% |
| Cc1cccnc1Nc1nc(-c2ccc(O)cc2O)cs1 | 10.6% |
| CCS(=O)(=O)c1ccc2c(c1)N(S(=O)(=O)c1ccc(Cl)cc1)CC(C(=O)O)O2 (centres undefined) | -3.9% |
| CCOC(=O)COc1ccc2c(C#N)c3ccccn3c2c1 | 41.4% |
| c1ccc2[nH]c(SN3CCOCC3)nc2c1 | 94.5% (active) |
| C/C(=N\NC(=O)c1nn(C)c(C)c1Br)c1cccc(NC(=O)c2ccoc2C)c1 | -8.4% |
| CCOC(=O)c1sc(NC(=O)CSc2nc(C)cc(C(F)(F)F)n2)c(C#N)c1C | 26.6% |
| CCOc1cc(C(=S)N2CCOCC2)ccc1OC | 3.4% |
| COc1ccc(N2CCC(CNC(=O)Nc3ccccc3)C2)cc1 (centres undefined) | 74.5% (active) |
| CC1CCN(c2ccc(NC(=O)Cc3ccccc3)cc2)CC1 | 13.5% |
| O=C1Nc2ccccc2C12Nc1ccccc1S2 (centres undefined) | 58.7% (active) |
| O=C(Cn1cc(/C=N/NC(=O)c2ccccc2Br)c2ccccc21)Nc1ccc(F)cc1 | 5.7% |
| O=c1cc(-c2ccc(O)cc2)oc2cc(O)c(C3OC(CO)C(O)C(O)C3O)c(O)c12 (centres undefined) | 7.9% |
| CCCOc1ccc(C2/C(=C(/O)c3ccc(F)cc3)C(=O)C(=O)N2CCCN(C)C)cc1 (centres undefined) | 16.2% |
| C/C(=N\NC(=O)COc1ccc(C#N)cc1)c1ccccc1OC(F)F | 1% |

| SMILES | inhibition |
| --- | --- |
| Cc1ccccc1N=Cc1cccc(O)c1O | 74.1% (active) |
| Nc1cc(C(=O)OCC(=O)NCc2ccco2)ccc1Cl | -6.8% |
| COc1ccc(-c2csc(Nc3ccc(C)cn3)n2)cc1OC | 7.7% |
| COc1cccc(NC(=O)c2ccc(-c3ccccc3[N+](=O)[O-])o2)c1 | -13.3% |
| Cc1c(Cc2ccc3c(c2)OCO3)sc(NC(=O)c2cccc3ccccc23)c1C(N)=O | 56.7% (active) |
| COc1ccc(N2C(=O)CSCC2=O)cc1OC | 1.2% |
| Cc1ccc2c(c1)cc(CN(Cc1ccco1)S(=O)(=O)c1ccccc1)c1nnnn12 | 72.3% (active) |
| O=C(Cn1cnc2ccccc2c1=O)NCc1ccc2c(c1)OCO2 | 2% |
| OC(CNCc1ccccc1Cl)C(F)(F)F (centres undefined) | 5.4% |
| Cc1c(Cc2ccc3c(c2)OCO3)sc(NC(=O)c2ccccc2)c1C(N)=O | -2.5% |
| O=C(c1ccc(CS(=O)(=O)c2ccc(Br)cc2)o1)N1CCN(C2CCCCC2)CC1 | -9% |
| O=C(CN1CCN(c2ccccc2)CC1)Nc1ccc(-n2cnnn2)cc1 | 108% (active) |
| CCN(CC)Cc1cc(NC2=NS(=O)(=O)c3ccccc32)ccc1OC(=O)c1ccccc1 | -5.8% |
| CC(NC(=O)Nc1ccc2c(c1)OCO2)C1CCCO1 (centres undefined) | 0.5% |
| Nc1ccc2c(c1)OC1(CCCC1)O2 | 6.1% |
| C/C(=N/NC(=O)c1ccncc1)c1c[nH]c2ccccc12 | -0.2% |
| CCN1/C(=N\N)c2cccc3cccc1c23 | -48% |
| O=C(CSc1ccc(-c2ccc(Br)cc2)nn1)N1CCOCC1 | -1.9% |
| COCCCn1c(-c2ccco2)nc2ccccc2c1=O | -0.1% |
| CCOC(=O)C1C(c2ccc(O)c(OC)c2)NC(=S)NC1(O)C(F)(F)F (centres undefined) | -3% |
| C=CCN1C(=O)N/C(=C/c2ccccc2OCC(=O)Nc2ccc(F)cc2)C1=O | 2.1% |
| S=C(c1ccc(-c2ccccc2Cl)o1)N1CCCCC1 | 10.9% |

| SMILES | inhibition |
| --- | --- |
| COc1ccc(C(=O)OCC(=O)NCCCc2ccccc2)cc1[N+](=O)[O-] | 9.8% |
| CN1CCN(Cc2cc(Cl)c3cccnc3c2OC(=O)c2cccs2)CC1 | 15.8% |
| Cc1ccc(NCc2ccccc2O)cc1C | 19.9% |
| O=S1(=O)CC(O)C(NCc2ccco2)C1 (centres undefined) | -0.2% |
| COc1ccc(-c2oc3cc(OC)c(O)c(OC)c3c(=O)c2OC)cc1O | 3.4% |
| O=C(Nc1ccc(Cl)cc1)NC1CCCc2ccccc21 (centres undefined) | 2.6% |
| COCCN=c1scc(-c2cccs2)n1/N=C/c1ccc(O)c(O)c1O | 68.4% (active) |
| COc1cccc(/C=N/NC(=O)c2ccccc2)c1OS(=O)(=O)c1ccccc1 | 2.4% |
| CCC(C)/C(C)=N/NC(=O)c1ccc(COc2ccc(Cl)c(C)c2)cc1 (centres undefined) | 13.9% |
| CC1=CC(=O)C=C(C)C1=NOC(=O)/C=C\c1ccccc1 | 17.8% |
| NC(=S)Nc1cccc2cc3ccccc3cc12 | -8.8% |
| Nc1cnc(Br)cc1Br | -8.6% |
| CN=C1C([N+](=O)[O-])=CC=C2C1=NC1(CCCCC1)N2O | 70.6% (active) |
| Cc1cc(C)n(-c2ccc(C(=O)Nc3cccc(S(=O)(=O)N(C)C)c3)cc2)n1 | 5.5% |
| O=C(NCCCn1ccnc1)c1cc(-c2ccc(Br)cc2)on1 | -3.5% |
| CCOC(=O)NC1(NCc2ccccc2)Oc2ccccc2O1 | 51.2% (active) |
| CN1CCc2nc(SCC(=O)Nc3cccc(F)c3)c(C#N)c(-c3cccs3)c2C1 | 35% |
| COc1ccc(-c2csc(NC(=O)c3cc(=O)c4ccccc4o3)n2)cc1OC | -9.2% |
| CC(=O)N1N=C(c2cccc(Cl)c2)OC1c1cccc([N+](=O)[O-])c1 (centres undefined) | 10.4% |
| CCOC(=O)c1sc(NC(=O)c2cc(-c3ccccc3)nc3ccccc23)c(C#N)c1C | 79% (active) |
